# Inconclusive results are not listed. Calls of active or inactive are those of the source. Calls come from the whole dose curve; as a rule, active = well fitted cell-killing curve with a large enough effect; inconclusive = small, poorly fitted or top-dose-only effect, or effect the other way; inactive = no such curve, though single readings can be large or run the other way.
# Assay: Quantitative High-Throughput drug screen in 47 multiple myeloma cell lines against the NCATS MIPE library collection: KMS20_JCRB cell viability assay (AID 1918973); note: nearly all actives have a fitted effect of over 45% in size;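 for viability (% of DMSO): 100% = DMSO only wells and 0% = media only wells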
# Conditions: CellTiter-Glo ATP, 48 h; series mostly up to 45.8 µM; viability (% of DMSO): at the top concentration
# Outline: (§1)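 Viability readout: CellTiter-Glo luminescence following 5 min room-temperature incubation with reagent. Prior exposure: 48 h, 37C, humidified 5% CO2, 500 cells per well.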
# Potency is the fitted concentration of half-maximal effect.
SMILES,viability (% of DMSO),Potency
CCS(=O)(=O)N1CC(CC#N)(n2cc(-c3ncnc4[nH]ccc34)cn2)C1,94.2% (inactive),–
CN1C[C@H]2c3ccccc3Oc3ccc(Cl)cc3[C@@H]2C1,90.3% (inactive),–
O=C1Nc2ccc(Cl)cc2C(C#CC2CC2)(C(F)(F)F)O1 (stereo unspecified),–,20.9 µM (active)
CCC(=O)NC[C@H](Cc1ccc(OCCc2nc(-c3ccccc3)oc2C)cc1)NC(C)=CC(=O)c1ccc(C(F)(F)F)cc1,118% (inactive),–
O=c1c(O)c(-c2ccc(O)cc2)oc2cc(O)cc(O)c12,–,14.8 µM (active)
CC(C)C[C@H](CC(=O)O)C(=O)N[C@@H](Cc1c[nH]c2ccccc12)C(=O)N[C@@H](C)c1ccccc1,115% (inactive),–
O=c1cc(-c2cccc3c2Sc2ccccc2S3)oc(N2CCOCC2)c1,–,13.2 µM (active)

# Assay: Quantitative High-Throughput drug screen in 47 multiple myeloma cell lines against the NCATS MIPE library collection: KMS21BM_JCRB cell viability assay (AID 1918974)
# Conditions: ATP luminescence, 48 h; viability: at 45.8 µM (top of the series) unless noted
# Outline: as §1
SMILES,Potency,viability
C[C@H](NC(=O)C(=O)Nc1ccccc1C(C)(C)C)C(=O)N[C@@H](CC(=O)O)C(=O)COc1c(F)c(F)cc(F)c1F,6.62 µM (active),–
CN1CCN(CCOc2cc(OC3CCOCC3)c3c(Nc4c(Cl)ccc5c4OCO5)ncnc3c2)CC1,1.87 µM (active),–
CC1(C)CCC[C@@]2(C)[C@@H]1CC[C@@]1(C)OC(=O)C[C@H]21,–,139% (inactive)
NC(=O)c1ccc2nc(-c3ccc(Oc4ccc(Cl)cc4)cc3)[nH]c2c1,18.7 µM (active),–
CC1(C)S[C@H]2[C@H](NC(=O)[C@@H](N)c3ccc(O)cc3)C(=O)N2[C@@H]1C(=O)O,0.296 µM (active),–
CS(=O)c1ccc(-c2nc(-c3ccc(F)cc3)c(-c3ccncc3)[nH]2)cc1 (stereo unspecified),–,1.55% [at 92.2 µM] (active)
O=c1c(O)c(-c2ccc(O)cc2)oc2cc(O)cc(O)c12,5.9 µM (active),–
NC1CCC(Nc2nc(Nc3ccc(C(=O)N4CCCCC4)cc3)c3ncn(-c4cccc(F)c4)c3n2)CC1 (stereo unspecified),–,146% (inactive)
NC(CO)(CO)CCc1ccc(Sc2cccc(OCc3ccccc3)c2)cc1Cl,13.2 µM (active),–

# Assay: Quantitative High-Throughput drug screen in 47 multiple myeloma cell lines against the NCATS MIPE library collection: KMS26_JCRB cell viability assay (AID 1918975); note: nearly all actives have a fitted effect of over 45% in size;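 for viability (% of DMSO): 100% = DMSO-treated wells and 0% = wells with media only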
# Conditions: KMS26 myeloma cells viability, CellTiter-Glo ATP, 48 h; series mostly up to 45.8 µM; viability (% of DMSO): at the top concentration
# Outline: as §1
SMILES,viability (% of DMSO),Potency
CC[C@H]1OC(=O)[C@H](C)[C@@H](O[C@H]2C[C@@](C)(OC)[C@@H](O)[C@H](C)O2)[C@H](C)[C@@H](O[C@@H]2O[C@H](C)C[C@H](N(C)C)[C@@H]2O)[C@](C)(O)C[C@@H](C)CN(C)[C@H](C)[C@@H](O)[C@]1(C)O,110% (inactive),–
CCS(=O)(=O)N1CC(CC#N)(n2cc(-c3ncnc4[nH]ccc34)cn2)C1,–,16.6 µM (active)
CC(=O)Nc1ccc([C@H](C)C(=O)Nc2ncc(C(C)C)s2)cc1,–,1.32 µM (active)
CC(C)(C)C(=O)Oc1ccc2c(c1)nc(NC(=O)c1cccc([N+](=O)[O-])c1)n2CCCO,160% (inactive),–
C[C@H](NC(=O)C(=O)Nc1ccccc1C(C)(C)C)C(=O)N[C@@H](CC(=O)O)C(=O)COc1c(F)c(F)cc(F)c1F,150% (inactive),–
O=C1Nc2ccc(Cl)cc2C(C#CC2CC2)(C(F)(F)F)O1 (stereo unspecified),–,23.5 µM (active)
CCC(=O)NC[C@H](Cc1ccc(OCCc2nc(-c3ccccc3)oc2C)cc1)NC(C)=CC(=O)c1ccc(C(F)(F)F)cc1,–,20.9 µM (active)
NC[C@@H]1O[C@@H](O[C@H]2[C@@H](O)[C@H](O[C@@H]3[C@@H](O)[C@@H](N)C[C@H](N)[C@H]3O[C@H]3O[C@H](CN)[C@@H](O)[C@@H](O)[C@H]3N)O[C@H]2CO)[C@H](N)[C@@H](O)[C@@H]1O,150% (inactive),–
CC(C)C[C@H](CC(=O)O)C(=O)N[C@@H](Cc1c[nH]c2ccccc12)C(=O)N[C@@H](C)c1ccccc1,132% (inactive),–
COc1cc(NC(=O)c2ccc(-c3ccc(Cl)cc3)o2)cc(OC)c1,162% (inactive),–
CC(C)n1cnc2c(NCCCCCCNC(=O)OC(C)(C)C)nc(NCCO)nc21,–,23.5 µM (active)
CO[C@H]1C=CO[C@@]2(C)Oc3c(C)c(O)c4c(O)c(c5c(c4c3C2=O)NC2(CCN(CC(C)C)CC2)N=5)=NC(=O)C(C)=CC=C[C@H](C)[C@H](O)[C@@H](C)[C@@H](O)[C@@H](C)[C@H](OC(C)=O)[C@H]1C,98.2% (inactive),–
Cc1ccc(C(C)(O)c2nc3ccccc3s2)c(C)c1 (stereo unspecified),140% (inactive),–
NC(CO)(CO)CCc1ccc(Sc2cccc(OCc3ccccc3)c2)cc1Cl,–,18.7 µM (active)
O=C(O)[C@H]1O[C@H](Oc2cc3oc(-c4ccccc4)cc(=O)c3c(O)c2O)[C@H](O)[C@@H](O)[C@H]1O,–,20.9 µM (active)
